Laboratory results as given in PubChem BioAssay AID1851 (National Center for Advancing Translational Sciences (NCATS), 2009).
The campaign covered roughly 16,000 compounds. About 4,000 (25%) were called active. Another 26% or so got no clear call; they are omitted. The list is a sample of the results. Values without a mark were called inactive. The call rests on the fitted dose curve; in most records, active means well fitted curve in the direction sought with a large enough effect; inconclusive means small, poorly fitted or top-dose-only effect, or effect the other way; inactive means no such curve, though single readings can be large or run the other way.
On the % scale 0 is the no-effect control and ±100 the full control effect.

These compounds were tested against Cytochrome P450 2C9 (Homo sapiens) (UniProt P11712) (assay: Cytochrome panel assay with activity outcomes). Details: recombinant CYP, pro-luciferin dealkylation, luminescence, p450-cyp2c9; series mostly up to 57.1 µM.
Cytochrome P450 2C9 (Homo sapiens), sequence (P11712 whole entry, looked up): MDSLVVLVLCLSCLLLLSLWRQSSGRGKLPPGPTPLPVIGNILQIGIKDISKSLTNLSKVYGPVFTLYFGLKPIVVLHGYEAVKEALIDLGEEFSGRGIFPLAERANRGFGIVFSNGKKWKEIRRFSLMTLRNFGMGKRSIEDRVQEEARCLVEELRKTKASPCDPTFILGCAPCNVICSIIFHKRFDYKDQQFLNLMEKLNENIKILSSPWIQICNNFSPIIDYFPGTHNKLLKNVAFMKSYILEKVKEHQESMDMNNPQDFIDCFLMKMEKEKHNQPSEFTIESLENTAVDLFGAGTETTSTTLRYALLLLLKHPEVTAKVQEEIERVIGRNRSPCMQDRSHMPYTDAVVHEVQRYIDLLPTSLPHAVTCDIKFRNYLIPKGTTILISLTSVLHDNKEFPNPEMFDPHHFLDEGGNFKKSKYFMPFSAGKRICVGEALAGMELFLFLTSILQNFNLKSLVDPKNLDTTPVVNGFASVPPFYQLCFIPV
With `CCCCCC(=O)Nc1cccc(-c2nc3ncccc3o2)c1` the AC50 was 17.8 µM (active).
In the case of `CCNc1ccc(Br)cc(C(=O)/C=C/c2ccc3c(c2)OCO3)c1=O`, the AC50 is reported as 11.2 µM (active).
For `CC(C)[C@H](NC(=O)OC(C)(C)C)[C@@H](O)CC(=O)C(C)(C)C`, the activity, negative = inhibition was 9.81% [at 11.4 µM].
For `CCOC(=O)C1CN(S(=O)(=O)c2cccc(C(F)(F)F)c2)c2cc(CC(=O)OC)ccc2O1` (centres undefined), the AC50 was 6.31 µM (active).
For `c1ccc(CCNCc2ccco2)nc1`, the activity, negative = inhibition was 0.412% [at 11.4 µM].
`CCn1c(C)cc(/C=C2\NC(=O)N(Cc3ccc(Cl)cc3)C2=O)c1C` was tested, and the AC50 was “inactive”.
For `CSc1ccc(CNc2ccc(Cl)cc2)cc1`, the AC50 was 6.31 µM (active).
`CC(=O)NC1=NC(=O)C(C)S1` (centres undefined) was tested, and the AC50 was “inactive”.
`COc1c(C)c2c(c(O)c1C/C=C(\C)CCC(=O)O)C(=O)OC2` was tested, and the AC50 was “inactive”.
Work on `c1ccc2c(NC3CCNCC3)nc(-c3ccoc3)nc2c1` yielded an activity, negative = inhibition of -0.161% [at 2.29 µM].
`Fc1ccc(Nc2ccnc(-c3ccccc3C(F)(F)F)n2)cc1` gave an activity, negative = inhibition of -26.8% [at 2.29 µM].
With `O=C(CCCCC(=O)Nc1c(I)cc(I)c(C(=O)O)c1I)Nc1c(I)cc(I)c(C(=O)O)c1I` the AC50 was “inactive”.
With `CC1(C)CC(=O)C(CCCN2C(=O)c3ccccc3C2=O)C(=O)C1` the AC50 was 17.8 µM (active).
With `CCOc1ccc2nc3cc(N=Nc4ccc(N)nc4N)ccc3c(N)c2c1` the activity, negative = inhibition was 1.7% [at 11.4 µM].
With `CC(=O)N1CCC2(CC1)CCN(c1ccccn1)CC2` the AC50 was “inactive”.
With `CCNc1ncc2nc(-c3cc(F)cc(F)c3)c(=O)n(CCC#N)c2n1` the AC50 was “inactive”.
In the case of `CN(C)c1ccc(-c2nc(NC3CCNCC3)c3ccccc3n2)cc1`, the activity, negative = inhibition is reported as 12.7% [at 2.29 µM].
With `CCN(CC)CCOC(=O)[C@@H](Cc1cccc2ccccc12)C[C@@H]1CCCO1` the AC50 was “inactive”.
With `COc1ccc(CCCC(=O)NC2CCCCC2)cc1` the AC50 was 10 µM (active).
`N#C[C@@H](N=Nc1ccccc1C(=O)O)C(N)=O` was tested, and the activity, negative = inhibition was -3.32% [at 11.4 µM].
`Cc1ccc(NC(=S)NC(=O)c2c(-c3ccccc3Cl)noc2C)cc1` was tested, and the AC50 was 1.41 µM (active).
For `O=C(c1cnccn1)N1CCC2(CCCN(Cc3nccs3)C2)CC1`, the AC50 was 15.8 µM (active).
In the case of `CCn1c(SCC(=O)N/N=C/C=C\c2ccccc2[N+](=O)[O-])nnc1-c1ccccc1`, the AC50 is reported as “inactive”.
For `O=C1CC(SC(=Nc2ccccc2)Nc2ccccc2)C(=O)N1c1cccc(Cl)c1` (centres undefined), the AC50 was 3.55 µM (active).
For `O=C(O)c1nn(-c2ccccc2)nc1-c1nn(-c2ccccc2)nc1C(=O)O`, the AC50 was “inactive”.
In the case of `C/C(CCC(=O)OC[C@@H]1O[C@H](C#Cc2ccccc2)C=C[C@@H]1Oc1ccc(C)cc1)=N/OC[C@@H](O)[C@H]1O[C@H]2OC(C)(C)O[C@H]2[C@@H]1O`, the activity, negative = inhibition is reported as -25.1% [at 11.4 µM].
`CN(C)c1ccc(-c2cncnc2NCc2cccs2)cc1` gave an activity, negative = inhibition of -23.6% [at 2.29 µM].
For `CN1[C@@H](CC(=O)c2ccccc2)CCC[C@@H]1C[C@@H](O)c1ccccc1`, the AC50 was “inactive”.
In the case of `c1csc(CNc2cc(-c3ccoc3)ncn2)c1`, the activity, negative = inhibition is reported as -7.77% [at 2.29 µM].
For `CCN(CC)CCOC(=O)c1ccc(N)cc1`, the AC50 was “inactive”.
In the case of `O=c1c2ccccc2nnn1CSc1ccc2c(c1)OCCO2`, the AC50 is reported as 7.94 µM (active).
In the case of `COc1ccc(C(=O)N2CCC[C@@]3(CCN(CC(C)C)C3)C2)cc1`, the AC50 is reported as “inactive”.
`O=C(Nc1cccc(F)c1)N1CCCC2(CCN(C(=O)c3ccncc3)CC2)C1` was tested, and the AC50 was 0.0794 µM (active).
`CCSC(=N)N` was tested, and the AC50 was “inactive”.
`O=C1c2ccccc2S(=O)(=O)N1CCCCN1CCN(c2ncccn2)CC1` was tested, and the AC50 was “inactive”.
`CC(C)NC1(C(N)=O)CCN(Cc2ccccc2)CC1` showed an activity, negative = inhibition of -5.53% [at 11.4 µM].
In the case of `Cc1cc2cc(C=O)c(Cl)nc2cc1C`, the AC50 is reported as “inactive”.
With `N#Cc1cccc(NC(=O)N2CCCC3(CCN(C(=O)c4cc(C(F)(F)F)cc(C(F)(F)F)c4)CC3)C2)c1` the AC50 was “inactive”.
`COC(=O)c1c(NC(=O)c2ccco2)sc2c1CCC2` was tested, and the AC50 was 2.82 µM (active).
For `COc1cccc(=O)c2c(C)n(-c3cc(C)cc(C)c3)c(C)c12`, the AC50 was 3.98 µM (active).
For `CCC(=O)N(Cc1ccco1)c1nc(-c2ccccc2)cs1`, the AC50 was 2.51 µM (active).
Work on `Nc1nc(N)c(N=Nc2ccc(C(=O)O)c(O)c2)c(N)n1` yielded an activity, negative = inhibition of -6.7% [at 11.4 µM].
`C=CCNC(=O)c1cccn1-c1ccsc1C(=O)OC` was tested, and the AC50 was “inactive”.
`Cc1ccc(-c2csc(N3CCC(NS(=O)(=O)c4ccc5c(c4)OCCO5)CC3)n2)cc1` was tested, and the AC50 was 3.55 µM (active).
`CC#C[C@]1(O)CC[C@H]2[C@@H]3CCC4=CC(=O)CCC4=C3[C@H](c3ccc(N(C)C)cc3)C[C@@]21C` was tested, and the AC50 was “inactive”.
For `Cn1c(=O)c2c(nc(Cl)n2Cc2ccc(Cl)c(Cl)c2)n(C)c1=O`, the AC50 was 6.31 µM (active).
For `O=C1CCCC=C1[C@H](O)c1ccc([N+](=O)[O-])cc1`, the activity, negative = inhibition was -18.1% [at 11.4 µM].
For `NC(=O)Nn1c(CCC(=O)O)ccc1-c1ccc(F)cc1`, the AC50 was “inactive”.
`CS(=O)(=O)N1CCC2(CC1)CN(Cc1nccs1)C2` was tested, and the AC50 was 10 µM (active).
For `O=C(Cc1ccccc1)Nc1nc2ccc(Cl)cc2c2nc(-c3ccco3)nn12`, the AC50 was 3.16 µM (active).
`CC(N)=NCc1cccc(CN)c1` was tested, and the AC50 was “inactive”.
In the case of `O=C(OC1CCN(c2ccc([N+](=O)[O-])cc2)CC1)c1ccccc1`, the AC50 is reported as 0.631 µM (active).
With `Cn1c(=O)c(-c2ccc(F)cc2)nc2cnc(N3CCOCC3)nc21` the AC50 was “inactive”.
In the case of `CCCSc1nc(NCc2ccco2)c2c3c(sc2n1)COC(C)(C)C3`, the AC50 is reported as 6.31 µM (active).
With `COCC(=O)N1CCC2(CCCN(C(=O)Nc3ccc(OC)cc3)C2)CC1` the AC50 was “inactive”.
In the case of `Cc1nc2nc[nH]n2c(=O)c1NC(=O)CC12CC3CC(CC(C3)C1)C2`, the AC50 is reported as “inactive”.
`CCOC(=O)N/N=C1/C[C@@H](O)[C@@H](O)[C@@H]2[C@@H]3C(=O)N(Cc4ccccc4)C(=O)[C@H]3CC[C@@H]12` gave an activity, negative = inhibition of 23.5% [at 11.4 µM].
For `CC(N)=O`, the AC50 was “inactive”.
In the case of `Cc1ccccc1-c1nc(-c2ccc(NC(=O)c3cccs3)cc2)no1`, the AC50 is reported as 12.6 µM (active).
With `Cc1cc(C)nc(NC(=O)CCCC(=O)O)c1` the AC50 was “inactive”.
In the case of `COc1ccc2c(c1)CCCC21NC(=O)N(CC(N)=O)C1=O` (centres undefined), the AC50 is reported as “inactive”.
In the case of `N#CCCn1c(=O)c(-c2cc(F)cc(F)c2)nc2cnc(Nc3ccccc3)nc21`, the AC50 is reported as “inactive”.
`COc1ccc(CCn2c(=N)c(C(=O)NCc3ccco3)cc3c(=O)n4ccccc4nc32)cc1` was tested, and the AC50 was 20 µM (active).
With `COc1ccccc1-c1ccc2ncnc(NCc3ccccc3)c2c1` the AC50 was 0.501 µM (active).
